# Data reported in PubChem BioAssay (NCATS).
# Records with an inconclusive call do not appear. A call without a number means that no potency is given here. Activity calls are given as the source filed them. Unless noted, calls come from the whole dose curve; as a rule, active = well fitted curve in the direction sought with a large enough effect; inconclusive = small, poorly fitted or top-dose-only effect, or another doubt; inactive = no such curve, though single readings can be large; an effect the other way counts as inactive or inconclusive.
# What was measured:
# [1] = target: Cytochrome P450 2C9 (Homo sapiens) (UniProt P11712); experiment: qHTS for inhibitors of CYP2C9 against the NCATS DSHEA and TCM libraries (AID 1919973); note: potency is the fitted concentration of half-maximal effect
# Method in brief: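 Read-out is luminescence after P450-Glo detection (30 min, RT). Before that: 15 min compound–enzyme preincubation, then 30-45 min reaction with 1x NADPH regeneration solution, substrate concentration isoform-specific.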
# [2] = Cytotoxicity counterscreen for NFkB agonists and antagonists (AID 624476);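 note: cells exposed to compound for 48 hours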
# [3] = qHTS Assay for Identification of Small Molecule Agonists for NFkB Signaling Pathway. (AID 624478);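 note: compounds tested together with TNF alpha at its EC50 of 10 pM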
# Method in brief: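 ME-180 cervical carcinoma, stable NFkB-RE beta-lactamase reporter; 1000 cells/well, overnight attachment; cpd + TNF alpha 10 pM final, 5 h 37 C; LiveBLAzer 2 h RT; FRET 460/530 nm, ex 405 nm.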
# [4] = qHTS Assay for Identification of Small Molecule Antagonists for NFkB Signaling Pathway. (AID 624479; calls by dose curve;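 note: pathway stimulated with TNF alpha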)
# [5] = Cell Viability - NIH 3T3 (AID 541); conditions: NIH 3T3 cell viability, qHTS; activity change, negative = cytotoxicity: at 92.2 µM (top of the series); note: nearly all actives have a fitted effect of over 25% in size
# Method in brief: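 Luminescent ATP signal (CellTiter-Glo) served as the viability read-out after NIH 3T3 cells were exposed to compounds over a concentration range for 40 hr at 37 °C. Hill-equation modelling of concentration-response data gave AC50.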
# [6] = Cellular Toxicity (caspase-3) H-4-II-E (AID 663); conditions: Potency: caspase-3 activation;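 note: cells exposed to compound for 16 hr before readout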
# Method in brief: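 Luminescence from caspase-cleaved aminoluciferin substrate, read 20 min after reagent addition, reports caspase 3/7 activation in rat H-4-II-E cells after 16 hr compound exposure. Normalized to DMSO (basal) and 100 uM tamoxifen (100%); AC50 from Hill fits.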
# [7] = target: Estrogen receptor (Homo sapiens) (UniProt P03372); experiment: qHTS assay for small molecule antagonists of estrogen receptor alpha signaling (AID 588513; active = well fitted curve in the direction sought with a large enough effect in the signal ratio, with a control signal flat, not every such curve was filed as active; the % refers to the signal ratio)
# Method in brief: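 ER-alpha-UAS-bla GripTite HEK 293 cells in medium with 2% charcoal/dextran-treated FBS were preincubated 4 h at 37 C, dosed with compound (1:2 titration), stimulated with 0.5nM 17-beta-estradiol for 18 h, then read by CCF4 beta-lactamase fluorescence.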
# [8] = target: Tumor necrosis factor (Homo sapiens) (UniProt P01375); experiment: qHTS assay to identify small molecules that stimulate Tumor Necrosis Factor-alpha (TNF-alpha) secretion (AID 651757; active = well fitted curve in the direction sought with a large enough effect in the signal ratio; the % refers to the signal ratio)
# Method in brief: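 Read-out is HTRF, a TR-FRET sandwich of cryptate- and XL665-labeled anti-TNF-alpha antibodies detecting cytokine secreted by THP-1 cells. Cells had been incubated with test compounds at 37 C for 17 hrs beforehand.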
# [9] = target: Nuclear receptor subfamily 1 group I member 2 (Homo sapiens) (UniProt O75469); experiment: Dual reporter qHTS for agonist of Pregnane X Receptor (hPXR) against the NCATS DSHEA and TCM libraries: Luminescence readout (AID 1920059)
# Method in brief: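 hPXR-LucHepG2 cells in phenol red-free DMEM with 5% charcoal-stripped FBS, 2000 cells/well, attached 5 h, then exposed 24 h at 37C to compounds; rifampicin as positive agonist control (2.8 nM–92 uM). Luciferase luminescence read.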
# Sequence of Estrogen receptor (Homo sapiens) (P03372 whole entry, looked up): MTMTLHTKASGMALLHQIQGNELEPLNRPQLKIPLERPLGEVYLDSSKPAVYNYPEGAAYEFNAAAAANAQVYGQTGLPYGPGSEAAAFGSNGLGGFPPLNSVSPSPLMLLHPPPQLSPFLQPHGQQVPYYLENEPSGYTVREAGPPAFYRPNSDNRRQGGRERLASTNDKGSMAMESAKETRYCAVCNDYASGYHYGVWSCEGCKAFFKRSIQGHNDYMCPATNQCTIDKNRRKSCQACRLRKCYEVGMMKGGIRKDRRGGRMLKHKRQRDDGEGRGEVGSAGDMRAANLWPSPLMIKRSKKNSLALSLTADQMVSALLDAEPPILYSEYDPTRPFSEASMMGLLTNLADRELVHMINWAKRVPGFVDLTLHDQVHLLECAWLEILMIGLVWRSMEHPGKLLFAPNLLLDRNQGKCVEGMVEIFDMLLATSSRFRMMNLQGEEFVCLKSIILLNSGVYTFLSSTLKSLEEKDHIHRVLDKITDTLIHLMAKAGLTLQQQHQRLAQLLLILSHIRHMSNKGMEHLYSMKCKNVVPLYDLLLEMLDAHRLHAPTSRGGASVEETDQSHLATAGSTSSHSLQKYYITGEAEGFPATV
# Sequence of Tumor necrosis factor (Homo sapiens) (P01375 whole entry, looked up): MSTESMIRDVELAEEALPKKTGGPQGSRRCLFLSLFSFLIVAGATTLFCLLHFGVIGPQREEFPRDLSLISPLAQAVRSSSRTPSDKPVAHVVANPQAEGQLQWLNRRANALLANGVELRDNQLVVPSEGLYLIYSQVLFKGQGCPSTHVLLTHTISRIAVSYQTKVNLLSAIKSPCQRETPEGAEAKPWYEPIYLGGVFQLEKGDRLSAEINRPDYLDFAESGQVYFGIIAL
# Sequence of Cytochrome P450 2C9 (Homo sapiens) (P11712 whole entry, looked up, canonical isoform): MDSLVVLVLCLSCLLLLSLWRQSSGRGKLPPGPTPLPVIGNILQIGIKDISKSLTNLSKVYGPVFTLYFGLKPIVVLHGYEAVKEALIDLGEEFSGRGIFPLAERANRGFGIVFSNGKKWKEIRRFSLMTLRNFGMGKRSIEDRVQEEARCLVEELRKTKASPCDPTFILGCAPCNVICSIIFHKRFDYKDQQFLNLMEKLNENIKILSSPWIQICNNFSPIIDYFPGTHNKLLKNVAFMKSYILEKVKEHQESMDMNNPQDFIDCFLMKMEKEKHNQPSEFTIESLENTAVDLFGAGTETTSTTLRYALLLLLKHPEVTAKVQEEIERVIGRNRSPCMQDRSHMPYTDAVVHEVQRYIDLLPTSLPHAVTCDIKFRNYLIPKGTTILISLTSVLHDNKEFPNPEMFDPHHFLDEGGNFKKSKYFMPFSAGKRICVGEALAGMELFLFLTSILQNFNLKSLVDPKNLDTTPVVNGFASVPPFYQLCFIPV
# Sequence of Nuclear receptor subfamily 1 group I member 2 (Homo sapiens) (O75469 whole entry, looked up): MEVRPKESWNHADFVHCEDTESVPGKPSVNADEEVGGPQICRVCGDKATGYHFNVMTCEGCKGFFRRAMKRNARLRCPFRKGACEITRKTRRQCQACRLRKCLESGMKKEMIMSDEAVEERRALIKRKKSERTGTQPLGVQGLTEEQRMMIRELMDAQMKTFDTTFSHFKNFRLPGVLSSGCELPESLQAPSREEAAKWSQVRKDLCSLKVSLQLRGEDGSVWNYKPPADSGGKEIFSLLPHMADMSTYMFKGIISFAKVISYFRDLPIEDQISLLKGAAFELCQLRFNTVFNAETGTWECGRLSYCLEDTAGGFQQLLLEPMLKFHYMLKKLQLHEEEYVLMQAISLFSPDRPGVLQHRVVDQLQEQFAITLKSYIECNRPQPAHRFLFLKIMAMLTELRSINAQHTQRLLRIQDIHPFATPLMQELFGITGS
structure (smiles),measurement,setting,value
O=C(/C=C/c1ccc(O)c(O)c1)O[C@H]1[C@H](O)C[C@](O)(C(=O)O)C[C@H]1OC(=O)/C=C/c1ccc(O)c(O)c1,Potency,[1],15.8 µM (active)
CCC(C)n1ncn(-c2ccc(N3CCN(c4ccc(OCC5COC(Cn6cncn6)(c6ccc(Cl)cc6Cl)O5)cc4)CC3)cc2)c1=O (centres undefined),outcome,[2],inactive
same,outcome,[3],inactive
same,outcome,[4],inactive
CC12CCC(CC1=O)C2(C)C (centres undefined),Potency,[5],inactive
same,Potency,[6],inactive
same,Potency,[7],inactive
same,outcome,[8],inactive
O=c1c(O[C@@H]2O[C@H](CO)[C@H](O)[C@H](O)[C@H]2O)c(-c2ccc(O)c(O)c2)oc2cc(O)cc(O)c12,Potency,[9],inactive
